PLAP activator: human PLAP activation; activation fold at 20 µM; 96,000 compounds, 1.2% hits; purified PLAP enzyme, luminescent substrate read-out; stronger effect = higher value; in the data active means activation fold above about 2
CYP2C19 act: increases human CYP2C19 enzyme activity. 96,000 tested, under 10 active. P33261. AID 1025. recombinant CYP2C19, luciferin-H EGE luminescence; stronger effect = higher value; 0 = fully inhibited enzyme, 1 = untreated enzyme. activation factor at 5 µM;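 active means activation factor of at least 2 at 5 µM in the primary screen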;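 further: 0 = wells with 2.5 mM tranylcypromine and 1 = vehicle-only wells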
CYP2C19 inhib: blocks human cytochrome P450 2C19; P33261; CYP2C19 Supersomes, luciferin-H EGE luminescence, 30 min; inhibition, % at 5 µM; 96,000 compounds, 21% hits;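 active means CYP2C19 inhibition above a set limit at 5 µM in the primary screen, cut at about 50% in these data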;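 further: plate controls were negative control wells for no effect and 2.5 mM tranylcypromine positive control for full effect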
CYP2C9 inh: blocks human cytochrome P450 2C9. 96,000 compounds, 20% hits. inhibition, % at 5 µM. CYP2C9 Supersomes, luciferin-H conversion, luminescence;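 active means blocking of liver enzyme CYP2C9 beyond about 50% at 5 µM, limit read from the data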
Target sequence (P11712 whole entry, looked up): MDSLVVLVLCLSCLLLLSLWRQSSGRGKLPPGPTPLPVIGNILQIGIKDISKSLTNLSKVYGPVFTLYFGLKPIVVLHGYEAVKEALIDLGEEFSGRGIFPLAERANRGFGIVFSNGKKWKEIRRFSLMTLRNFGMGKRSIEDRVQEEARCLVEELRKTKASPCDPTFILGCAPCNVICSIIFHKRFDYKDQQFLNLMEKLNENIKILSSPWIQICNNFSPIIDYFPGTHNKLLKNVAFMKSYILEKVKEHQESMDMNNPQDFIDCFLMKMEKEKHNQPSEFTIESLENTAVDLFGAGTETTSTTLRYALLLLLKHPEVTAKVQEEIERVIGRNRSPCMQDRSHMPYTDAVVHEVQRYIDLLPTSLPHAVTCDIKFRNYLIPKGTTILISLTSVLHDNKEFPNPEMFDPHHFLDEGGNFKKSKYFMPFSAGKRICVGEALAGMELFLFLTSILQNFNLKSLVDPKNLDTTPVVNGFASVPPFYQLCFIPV
CYP2C9 activ: activators of human CYP2C9; 96,000 compounds, 1.4% hits; recombinant CYP2C9, luciferin-H conversion, luminescence; stronger effect = higher value; factor 1 = untreated enzyme, 0 = blocked; P11712; activation factor at 5 µM;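 active means activation factor of 2 or more for CYP2C9 at a 5 µM dose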;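 further: 0 = sulfaphenazole-blocked wells and 1 = vehicle-only wells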
The depositor's hits bear a star. Rows were chosen to be rich in hits. Some 31% of all compounds tested hit in one or more screens of this group.

SMILES	PLAP activator	CYP2C19 act	CYP2C19 inhib	CYP2C9 inh	CYP2C9 activ
CCC/C(=N/NC(=O)c1csc(C)c1C)c1ccc(Cl)s1	0.8	0.7	31.0	0.4	1
Cc1ccc2[nH]c3c(=O)n(CCCN4CCOCC4)cnc3c2c1	1.4	0.3	68.2*	-1.2	1
CCOc1ccc(OCC(=O)c2c(O)c3ccccc3oc2=O)cc1	1	1	-1.3	90.9*	0.1
CCOC(=O)CSc1nc2ccc(N3CCOCC3)cc2c(=O)n1Cc1ccccc1	1.5	0.2	75.6*	82.9*	0.2
Cc1nn(C(C)(C)C)c(OC(=O)c2cccs2)c1Sc1ccccc1	1.2	0.7	33.2	65.1*	0.3
CN1CCN(C(=O)c2c(O)c3cccc4c3n(c2=O)CCC4)CC1	1.1	1.2	-16.4	-13.0	1.1
COc1cc(/C=C2/SC(=O)N(Cc3ccccc3)C2=O)ccc1OCc1ccncc1	1.6	0.2	79.6*	82.3*	0.2
Cc1cc(N2CCN(C)CC2)nc2ccc(NC(=O)CCC(=O)NCc3ccco3)cc12	1.5	1	-4.6	-5.3	1.1
CCN(Cc1cc2ccccc2[nH]c1=O)C(=O)C(C)C	1	1	-3.7	0.7	1
CCC(=O)Nc1ccc(S(=O)(=O)Nc2ncccn2)cc1	0.9	1	3.7	8.6	0.9
Cc1ccc(NC2c3ncccc3C(=O)N2C2CCCCC2)cc1C (configuration not stated)	1.5	0.6	43.9	17.2	0.8
O=S(=O)(NCc1ccc2c(c1)OCO2)c1cnc[nH]1	1.5	0.3	69.9*	92.3*	0.1
CCN(CC)c1ccc(NC(=O)c2ccco2)c(C)c1	0.8	1.1	-5.0	-33.0	1.3
COc1ccc(C(=O)Nc2ccncc2)cc1OC	1	0.4	57.4*	48.4	0.5
Cc1ccc(NS(=O)(=O)c2cc(C(=O)N3CCc4ccccc4C3)ccc2Cl)cc1	1.1	0.6	43.7	48.4	0.5
COc1ccc(C=Nc2cccc3c(=O)[nH][nH]c(=O)c23)c2ccccc12	1.2	0.6	41.7	78.8*	0.2
CN(C)S(=O)(=O)N(CC(=O)NCc1ccccc1)c1ccccc1	0.9	0.3	67.0*	17.9	0.8
N#Cc1c(N)nc2c(c1N)CC(COc1ccccc1)O2 (configuration not stated)	1	1	-3.4	-8.0	1.1
COc1cccc(C2C(C(N)=O)=C(C)Nc3nc(-c4ccccc4Cl)nn32)c1 (configuration not stated)	1.1	0.4	60.4*	33.8	0.7
COc1ccc(-c2cc(-c3ccccc3)c(C#N)c(S(C)(=O)=O)n2)cc1	0.8	1.2	-18.2	3.8	1
CCN(CC)c1ccc(C2=NNC(=O)CC2C)cc1[N+](=O)[O-] (configuration not stated)	0.8	0.5	49.7	52.1*	0.5
Cc1nn(-c2ccccc2)c2c1P(=O)(O)/C(=C1\N(C)c3ccccc3C1(C)C)C=N2	1.3	1	3.4	2.9	1
O=C(OCn1nnc2ccccc2c1=O)c1cccs1	0.9	0.8	20.1	-3.8	1
C=CCn1c(SCC(=O)c2cc(C)n(CC3CCCO3)c2C)nnc1-c1ccccc1 (configuration not stated)	1.2	0.3	72.9*	8.5	0.9
CCOC(=O)c1ccccc1NC1c2ccccc2C(=O)N1C1CCN(C(=O)OCC)CC1 (configuration not stated)	1.4	0.8	21.6	37.2	0.6
SMILES	PLAP activator	CYP2C19 act	CYP2C19 inhib	CYP2C9 inh	CYP2C9 activ
O=c1c(-c2ccnn2-c2ccc(F)cc2)cnc2n1CCS2	1.1	0.2	78.8*	8.4	0.9
COC(=O)c1cccnc1NC(=S)NNC(=O)c1ccccc1	0.9	1.1	-5.5	12.5	0.9
CC(=O)N(CC(=O)O)c1ccccc1C(=O)O	1	1.1	-5.7	-6.3	1.1
CC1(C)CC(OC(=O)c2ccco2)CC(C)(C)N1O	1	0.9	7.1	18.6	0.8
Cn1c(=O)oc2cc(S(=O)(=O)N3CCCC(C(=O)N4CCn5c4nc4ccccc45)C3)ccc21 (configuration not stated)	1	1.2	-19.0	-6.1	1.1
CCN(CC)c1ccc(CC(=O)NC(C)Cc2ccccc2)cc1 (configuration not stated)	0.9	0.2	81.7*	60.4*	0.4
COCCNS(=O)(=O)c1cc(-c2nn(C)c(=O)c3ccccc23)ccc1C	1.5	0.4	57.1*	69.9*	0.3
O=C(CC(=O)NCc1cccnc1)NCc1cccnc1	0.9	0.8	15.1	3.0	1
CCOC(=O)C1=C(C)NC(=O)NC1c1cccc(OC)c1OCc1ccccc1Cl (configuration not stated)	0.9	0.8	24.1	9.3	0.9

Compound activity (PubChem BioAssay)
